Test results as given in the supplement of paper PMC11732987, “Enantioselective OTUD7B fragment discovery through chemoproteomics screening and high-throughput optimisation” (Communications Chemistry, 2025).

Legend:
Experiment in all cases: log2 ratio of Biotin-Ahx-Ub-VS probe labelling (fragment/DMSO); higher = less target engagement (more negative = stronger competition), active = hit call of the paper (q ≤ 0.05, log2 ratio ≤ -1)
Conditions in all cases: compound concentration: 200 uM; treatment time: 3 h
[1] = target: T1, USP42 (UniProt Q9H9J4)
T1 sequence (whole entry): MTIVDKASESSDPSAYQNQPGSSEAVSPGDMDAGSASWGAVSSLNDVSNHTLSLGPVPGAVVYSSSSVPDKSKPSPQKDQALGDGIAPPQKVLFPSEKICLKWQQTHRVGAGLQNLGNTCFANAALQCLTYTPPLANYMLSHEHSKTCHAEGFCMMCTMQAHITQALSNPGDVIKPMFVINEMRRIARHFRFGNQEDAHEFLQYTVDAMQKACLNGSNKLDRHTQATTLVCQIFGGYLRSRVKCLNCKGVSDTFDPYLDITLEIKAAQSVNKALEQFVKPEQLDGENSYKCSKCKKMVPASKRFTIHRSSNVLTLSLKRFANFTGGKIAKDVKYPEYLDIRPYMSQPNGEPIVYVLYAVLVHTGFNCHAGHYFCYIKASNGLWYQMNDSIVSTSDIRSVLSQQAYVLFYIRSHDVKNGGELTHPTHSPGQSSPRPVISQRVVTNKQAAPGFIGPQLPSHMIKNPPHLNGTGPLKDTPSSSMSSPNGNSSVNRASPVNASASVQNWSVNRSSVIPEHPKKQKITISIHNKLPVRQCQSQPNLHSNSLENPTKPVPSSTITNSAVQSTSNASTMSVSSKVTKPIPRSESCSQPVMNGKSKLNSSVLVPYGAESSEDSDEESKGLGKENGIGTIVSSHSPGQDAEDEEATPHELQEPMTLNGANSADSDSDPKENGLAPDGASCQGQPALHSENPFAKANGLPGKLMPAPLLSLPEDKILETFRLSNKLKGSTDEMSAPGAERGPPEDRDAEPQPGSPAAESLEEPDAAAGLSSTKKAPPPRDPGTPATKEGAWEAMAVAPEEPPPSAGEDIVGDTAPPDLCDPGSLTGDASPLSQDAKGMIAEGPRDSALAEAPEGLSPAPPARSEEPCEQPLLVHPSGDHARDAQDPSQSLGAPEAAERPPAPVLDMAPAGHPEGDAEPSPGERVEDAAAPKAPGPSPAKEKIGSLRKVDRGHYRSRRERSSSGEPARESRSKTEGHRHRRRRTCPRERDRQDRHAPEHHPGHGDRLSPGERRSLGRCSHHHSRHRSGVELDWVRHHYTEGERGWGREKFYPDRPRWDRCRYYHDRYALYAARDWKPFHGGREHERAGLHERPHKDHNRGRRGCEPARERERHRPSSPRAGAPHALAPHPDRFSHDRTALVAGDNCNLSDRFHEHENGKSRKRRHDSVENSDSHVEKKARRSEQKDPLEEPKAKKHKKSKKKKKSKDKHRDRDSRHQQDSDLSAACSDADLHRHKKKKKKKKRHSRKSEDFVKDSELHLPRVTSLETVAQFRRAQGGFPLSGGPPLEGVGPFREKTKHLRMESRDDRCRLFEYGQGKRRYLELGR
Summary of the method: (§1)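 Fragment (200 µM) or vehicle was incubated for 3 h with triplicate HEK293T lysate samples of 495 µg, which were then treated with Biotin-Ahx-Ub-VS at 0.5 µM final for 1 h. Labelled DUBs were enriched on NeutrAvidin, digested with LysC and trypsin, and analysed by diaPASEF LC-MS/MS. Values are average log2 fragment/vehicle ratios from an unpaired t-test on global-median-normalised Spectronaut label-free quantities, using proteins with ≥2 unique peptides.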

[2] = target: USP46 (UniProt P62068)
Summary of the method: as §1

[3] = target: T2, USP47 (UniProt Q96K76)
T2 sequence (whole entry): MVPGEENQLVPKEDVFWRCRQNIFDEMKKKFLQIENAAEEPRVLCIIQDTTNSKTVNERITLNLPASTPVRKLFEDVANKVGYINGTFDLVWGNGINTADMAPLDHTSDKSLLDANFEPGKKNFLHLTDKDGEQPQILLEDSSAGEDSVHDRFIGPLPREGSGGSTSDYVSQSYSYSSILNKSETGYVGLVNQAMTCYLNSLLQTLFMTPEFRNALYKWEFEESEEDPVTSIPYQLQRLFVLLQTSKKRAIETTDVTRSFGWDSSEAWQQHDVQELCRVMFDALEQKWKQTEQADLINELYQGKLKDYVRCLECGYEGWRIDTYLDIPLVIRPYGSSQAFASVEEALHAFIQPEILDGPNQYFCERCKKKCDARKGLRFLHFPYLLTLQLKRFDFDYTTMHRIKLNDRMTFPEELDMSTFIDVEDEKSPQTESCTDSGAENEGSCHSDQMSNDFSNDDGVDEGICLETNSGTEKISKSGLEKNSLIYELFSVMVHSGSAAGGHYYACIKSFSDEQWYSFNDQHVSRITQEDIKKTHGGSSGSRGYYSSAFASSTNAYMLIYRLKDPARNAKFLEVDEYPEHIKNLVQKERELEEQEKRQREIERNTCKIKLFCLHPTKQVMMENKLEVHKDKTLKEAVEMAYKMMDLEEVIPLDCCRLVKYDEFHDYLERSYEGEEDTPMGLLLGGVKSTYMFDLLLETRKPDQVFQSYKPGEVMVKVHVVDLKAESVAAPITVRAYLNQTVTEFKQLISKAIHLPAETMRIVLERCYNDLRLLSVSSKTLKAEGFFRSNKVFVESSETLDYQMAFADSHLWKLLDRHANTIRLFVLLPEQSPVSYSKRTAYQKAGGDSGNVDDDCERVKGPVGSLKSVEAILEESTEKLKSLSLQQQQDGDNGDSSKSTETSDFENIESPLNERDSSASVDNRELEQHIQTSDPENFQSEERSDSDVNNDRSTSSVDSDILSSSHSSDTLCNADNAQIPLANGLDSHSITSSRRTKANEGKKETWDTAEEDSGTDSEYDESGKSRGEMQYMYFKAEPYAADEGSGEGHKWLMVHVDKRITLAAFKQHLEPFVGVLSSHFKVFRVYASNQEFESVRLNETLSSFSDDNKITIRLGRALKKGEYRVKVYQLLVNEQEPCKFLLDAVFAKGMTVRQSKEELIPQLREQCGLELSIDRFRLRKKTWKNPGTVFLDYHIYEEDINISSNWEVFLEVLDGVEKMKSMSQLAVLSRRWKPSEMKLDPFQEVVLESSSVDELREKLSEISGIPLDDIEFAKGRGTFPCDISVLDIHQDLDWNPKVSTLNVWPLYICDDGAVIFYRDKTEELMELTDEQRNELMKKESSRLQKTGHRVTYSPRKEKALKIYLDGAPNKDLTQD
Summary of the method: as §1

[4] = target: T3, USP48 (UniProt Q86UV5)
T3 sequence (whole entry): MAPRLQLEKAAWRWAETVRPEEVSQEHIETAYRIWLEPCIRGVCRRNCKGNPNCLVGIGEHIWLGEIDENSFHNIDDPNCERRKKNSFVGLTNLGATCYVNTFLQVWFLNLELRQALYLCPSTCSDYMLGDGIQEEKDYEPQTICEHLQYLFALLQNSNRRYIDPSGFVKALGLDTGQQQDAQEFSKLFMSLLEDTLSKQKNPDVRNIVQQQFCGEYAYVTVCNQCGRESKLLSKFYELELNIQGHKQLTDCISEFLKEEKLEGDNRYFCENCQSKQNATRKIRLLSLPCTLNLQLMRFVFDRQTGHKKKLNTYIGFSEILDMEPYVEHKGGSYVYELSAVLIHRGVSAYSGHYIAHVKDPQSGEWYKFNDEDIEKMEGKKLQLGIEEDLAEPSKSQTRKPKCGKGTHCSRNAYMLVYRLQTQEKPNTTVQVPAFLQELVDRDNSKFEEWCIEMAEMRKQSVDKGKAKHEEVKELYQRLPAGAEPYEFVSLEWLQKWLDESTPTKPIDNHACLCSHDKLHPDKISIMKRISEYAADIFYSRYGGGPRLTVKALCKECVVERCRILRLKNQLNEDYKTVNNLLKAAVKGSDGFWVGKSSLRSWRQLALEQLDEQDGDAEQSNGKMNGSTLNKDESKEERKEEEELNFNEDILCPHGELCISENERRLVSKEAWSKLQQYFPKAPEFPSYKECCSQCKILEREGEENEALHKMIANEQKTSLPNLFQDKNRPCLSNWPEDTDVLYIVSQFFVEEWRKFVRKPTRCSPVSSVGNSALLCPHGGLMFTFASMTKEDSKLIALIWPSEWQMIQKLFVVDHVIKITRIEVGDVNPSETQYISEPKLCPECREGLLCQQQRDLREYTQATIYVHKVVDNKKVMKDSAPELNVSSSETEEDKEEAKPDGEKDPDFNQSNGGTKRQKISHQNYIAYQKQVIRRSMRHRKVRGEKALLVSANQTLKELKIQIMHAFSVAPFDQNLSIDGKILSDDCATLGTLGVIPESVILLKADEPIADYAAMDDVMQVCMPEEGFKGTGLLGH
Summary of the method: as §1

[5] = target: T4, USP5 (UniProt P45974)
T4 sequence (whole entry): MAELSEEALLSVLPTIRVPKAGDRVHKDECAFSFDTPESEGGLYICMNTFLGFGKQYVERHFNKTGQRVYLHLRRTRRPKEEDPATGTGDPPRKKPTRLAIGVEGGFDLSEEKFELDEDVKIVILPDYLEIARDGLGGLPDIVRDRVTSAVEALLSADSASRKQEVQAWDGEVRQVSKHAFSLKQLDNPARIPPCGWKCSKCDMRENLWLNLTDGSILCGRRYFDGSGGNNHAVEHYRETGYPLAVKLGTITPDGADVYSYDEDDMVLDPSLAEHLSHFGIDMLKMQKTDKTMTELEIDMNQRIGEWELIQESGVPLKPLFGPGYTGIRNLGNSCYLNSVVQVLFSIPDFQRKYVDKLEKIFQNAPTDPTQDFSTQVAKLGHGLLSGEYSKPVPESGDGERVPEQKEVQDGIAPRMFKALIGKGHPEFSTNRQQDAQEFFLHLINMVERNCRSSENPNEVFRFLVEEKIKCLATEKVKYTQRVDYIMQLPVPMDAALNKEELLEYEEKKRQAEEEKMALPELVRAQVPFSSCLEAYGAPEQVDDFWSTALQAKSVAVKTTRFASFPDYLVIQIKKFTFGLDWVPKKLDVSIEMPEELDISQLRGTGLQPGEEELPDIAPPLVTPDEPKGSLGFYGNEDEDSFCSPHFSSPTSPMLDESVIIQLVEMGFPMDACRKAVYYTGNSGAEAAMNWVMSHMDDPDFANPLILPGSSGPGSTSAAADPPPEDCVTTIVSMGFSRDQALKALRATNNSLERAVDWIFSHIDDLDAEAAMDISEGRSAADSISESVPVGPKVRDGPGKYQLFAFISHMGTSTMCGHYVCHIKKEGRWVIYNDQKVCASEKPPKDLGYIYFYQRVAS
Summary of the method: as §1

[6] = target: USP54 (UniProt Q70EL1)
Summary of the method: as §1

[7] = target: USP7 (UniProt Q93009)
Summary of the method: as §1

[8] = target: T5, USP8 (UniProt P40818)
T5 sequence (whole entry): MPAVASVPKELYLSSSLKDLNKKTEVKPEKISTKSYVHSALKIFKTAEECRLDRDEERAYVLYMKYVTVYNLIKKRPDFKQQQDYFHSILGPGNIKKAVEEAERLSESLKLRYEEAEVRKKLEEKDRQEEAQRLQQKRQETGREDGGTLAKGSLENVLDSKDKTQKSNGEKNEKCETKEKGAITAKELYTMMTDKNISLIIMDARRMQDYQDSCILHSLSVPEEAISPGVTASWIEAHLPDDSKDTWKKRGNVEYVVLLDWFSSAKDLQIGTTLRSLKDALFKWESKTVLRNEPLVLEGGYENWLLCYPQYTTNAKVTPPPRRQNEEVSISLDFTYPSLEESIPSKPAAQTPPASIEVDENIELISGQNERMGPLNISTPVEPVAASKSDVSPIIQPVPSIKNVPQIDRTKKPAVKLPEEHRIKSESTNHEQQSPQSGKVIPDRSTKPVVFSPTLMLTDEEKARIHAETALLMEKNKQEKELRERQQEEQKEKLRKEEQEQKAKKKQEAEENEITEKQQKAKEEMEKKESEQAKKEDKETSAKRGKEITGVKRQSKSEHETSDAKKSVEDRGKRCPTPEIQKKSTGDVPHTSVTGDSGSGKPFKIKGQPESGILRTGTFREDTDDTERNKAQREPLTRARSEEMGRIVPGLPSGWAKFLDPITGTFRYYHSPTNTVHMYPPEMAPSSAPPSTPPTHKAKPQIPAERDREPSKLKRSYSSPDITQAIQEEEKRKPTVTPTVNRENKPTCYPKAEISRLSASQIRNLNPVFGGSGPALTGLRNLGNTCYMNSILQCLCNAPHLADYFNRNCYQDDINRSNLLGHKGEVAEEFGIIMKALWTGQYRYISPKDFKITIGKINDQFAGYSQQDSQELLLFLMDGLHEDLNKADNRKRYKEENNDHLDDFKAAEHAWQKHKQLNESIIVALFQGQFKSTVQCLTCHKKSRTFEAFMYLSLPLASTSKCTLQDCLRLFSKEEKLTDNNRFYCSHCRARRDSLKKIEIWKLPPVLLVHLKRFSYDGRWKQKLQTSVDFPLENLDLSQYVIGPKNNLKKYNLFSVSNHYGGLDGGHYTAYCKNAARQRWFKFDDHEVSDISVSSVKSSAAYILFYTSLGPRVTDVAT
Summary of the method: as §1

[9] = target: USP9X (UniProt Q93008)
Summary of the method: as §1

[10] = target: UniProt O00487
Summary of the method: as §1

Measured: log2 ratio of Biotin-Ahx-Ub-VS probe labelling

Sequence of USP9X (Q93008 whole entry): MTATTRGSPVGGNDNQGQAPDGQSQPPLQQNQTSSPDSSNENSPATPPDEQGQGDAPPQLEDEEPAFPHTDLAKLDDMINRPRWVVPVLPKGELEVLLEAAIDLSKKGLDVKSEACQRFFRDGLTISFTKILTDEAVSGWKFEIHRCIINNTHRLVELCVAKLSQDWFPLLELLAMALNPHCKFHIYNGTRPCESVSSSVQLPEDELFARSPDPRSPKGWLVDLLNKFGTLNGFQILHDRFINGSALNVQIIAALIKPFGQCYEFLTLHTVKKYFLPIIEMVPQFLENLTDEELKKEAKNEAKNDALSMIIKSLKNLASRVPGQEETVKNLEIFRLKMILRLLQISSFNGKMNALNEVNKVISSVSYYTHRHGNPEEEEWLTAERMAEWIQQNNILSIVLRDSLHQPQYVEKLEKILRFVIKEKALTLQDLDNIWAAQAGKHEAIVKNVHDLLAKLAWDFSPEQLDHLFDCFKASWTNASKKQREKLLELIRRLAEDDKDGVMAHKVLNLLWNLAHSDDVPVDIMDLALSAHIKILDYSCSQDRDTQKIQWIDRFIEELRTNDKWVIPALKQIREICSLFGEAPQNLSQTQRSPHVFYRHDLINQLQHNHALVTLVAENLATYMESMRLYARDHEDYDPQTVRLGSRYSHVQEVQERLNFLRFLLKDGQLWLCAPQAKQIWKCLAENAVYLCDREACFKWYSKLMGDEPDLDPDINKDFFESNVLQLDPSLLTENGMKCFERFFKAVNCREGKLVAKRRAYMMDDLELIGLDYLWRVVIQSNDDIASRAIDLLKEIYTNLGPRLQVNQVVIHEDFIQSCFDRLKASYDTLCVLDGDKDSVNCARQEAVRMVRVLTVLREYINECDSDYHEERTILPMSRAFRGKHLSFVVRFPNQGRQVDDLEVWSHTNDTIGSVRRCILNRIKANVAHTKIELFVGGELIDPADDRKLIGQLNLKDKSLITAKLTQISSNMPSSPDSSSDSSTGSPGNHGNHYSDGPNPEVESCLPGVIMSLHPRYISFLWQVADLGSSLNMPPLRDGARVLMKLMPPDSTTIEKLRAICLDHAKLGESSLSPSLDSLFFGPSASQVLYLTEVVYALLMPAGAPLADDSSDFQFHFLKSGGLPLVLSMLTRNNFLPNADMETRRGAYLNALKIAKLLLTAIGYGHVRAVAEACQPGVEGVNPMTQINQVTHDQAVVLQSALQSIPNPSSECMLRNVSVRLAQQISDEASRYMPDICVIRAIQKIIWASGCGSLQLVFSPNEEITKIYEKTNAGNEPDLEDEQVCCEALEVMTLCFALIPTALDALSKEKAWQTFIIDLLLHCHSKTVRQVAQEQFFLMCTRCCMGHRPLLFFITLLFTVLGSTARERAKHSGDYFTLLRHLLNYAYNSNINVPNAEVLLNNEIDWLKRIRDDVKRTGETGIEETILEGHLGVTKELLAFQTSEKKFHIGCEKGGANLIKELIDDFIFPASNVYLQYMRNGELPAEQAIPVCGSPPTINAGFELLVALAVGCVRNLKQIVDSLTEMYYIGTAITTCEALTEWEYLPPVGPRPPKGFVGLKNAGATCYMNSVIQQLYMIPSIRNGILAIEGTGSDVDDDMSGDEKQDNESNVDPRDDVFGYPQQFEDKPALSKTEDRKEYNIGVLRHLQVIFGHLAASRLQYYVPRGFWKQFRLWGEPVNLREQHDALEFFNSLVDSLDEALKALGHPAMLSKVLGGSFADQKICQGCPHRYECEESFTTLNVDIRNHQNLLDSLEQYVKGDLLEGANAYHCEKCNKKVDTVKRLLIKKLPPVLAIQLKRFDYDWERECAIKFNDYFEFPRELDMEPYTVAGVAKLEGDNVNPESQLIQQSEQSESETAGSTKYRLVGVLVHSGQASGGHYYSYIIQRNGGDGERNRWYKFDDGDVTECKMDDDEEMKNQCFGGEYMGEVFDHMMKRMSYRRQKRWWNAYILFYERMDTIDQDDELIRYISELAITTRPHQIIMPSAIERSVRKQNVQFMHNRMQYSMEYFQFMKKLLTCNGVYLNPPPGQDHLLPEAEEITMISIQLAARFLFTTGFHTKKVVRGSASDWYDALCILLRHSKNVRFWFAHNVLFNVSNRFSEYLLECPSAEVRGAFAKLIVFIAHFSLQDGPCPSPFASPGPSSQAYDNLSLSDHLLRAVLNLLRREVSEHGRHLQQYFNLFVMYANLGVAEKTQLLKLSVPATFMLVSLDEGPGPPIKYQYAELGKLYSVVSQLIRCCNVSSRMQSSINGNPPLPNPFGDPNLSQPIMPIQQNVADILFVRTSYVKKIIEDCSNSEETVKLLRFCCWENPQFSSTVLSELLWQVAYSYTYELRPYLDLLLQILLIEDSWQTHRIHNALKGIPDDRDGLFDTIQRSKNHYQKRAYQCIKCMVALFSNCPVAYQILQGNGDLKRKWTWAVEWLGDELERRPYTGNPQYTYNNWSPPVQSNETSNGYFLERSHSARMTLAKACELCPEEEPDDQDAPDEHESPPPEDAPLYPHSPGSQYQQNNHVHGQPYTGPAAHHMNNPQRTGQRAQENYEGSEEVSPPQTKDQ
Sequence of USP7 (Q93009 whole entry, looked up): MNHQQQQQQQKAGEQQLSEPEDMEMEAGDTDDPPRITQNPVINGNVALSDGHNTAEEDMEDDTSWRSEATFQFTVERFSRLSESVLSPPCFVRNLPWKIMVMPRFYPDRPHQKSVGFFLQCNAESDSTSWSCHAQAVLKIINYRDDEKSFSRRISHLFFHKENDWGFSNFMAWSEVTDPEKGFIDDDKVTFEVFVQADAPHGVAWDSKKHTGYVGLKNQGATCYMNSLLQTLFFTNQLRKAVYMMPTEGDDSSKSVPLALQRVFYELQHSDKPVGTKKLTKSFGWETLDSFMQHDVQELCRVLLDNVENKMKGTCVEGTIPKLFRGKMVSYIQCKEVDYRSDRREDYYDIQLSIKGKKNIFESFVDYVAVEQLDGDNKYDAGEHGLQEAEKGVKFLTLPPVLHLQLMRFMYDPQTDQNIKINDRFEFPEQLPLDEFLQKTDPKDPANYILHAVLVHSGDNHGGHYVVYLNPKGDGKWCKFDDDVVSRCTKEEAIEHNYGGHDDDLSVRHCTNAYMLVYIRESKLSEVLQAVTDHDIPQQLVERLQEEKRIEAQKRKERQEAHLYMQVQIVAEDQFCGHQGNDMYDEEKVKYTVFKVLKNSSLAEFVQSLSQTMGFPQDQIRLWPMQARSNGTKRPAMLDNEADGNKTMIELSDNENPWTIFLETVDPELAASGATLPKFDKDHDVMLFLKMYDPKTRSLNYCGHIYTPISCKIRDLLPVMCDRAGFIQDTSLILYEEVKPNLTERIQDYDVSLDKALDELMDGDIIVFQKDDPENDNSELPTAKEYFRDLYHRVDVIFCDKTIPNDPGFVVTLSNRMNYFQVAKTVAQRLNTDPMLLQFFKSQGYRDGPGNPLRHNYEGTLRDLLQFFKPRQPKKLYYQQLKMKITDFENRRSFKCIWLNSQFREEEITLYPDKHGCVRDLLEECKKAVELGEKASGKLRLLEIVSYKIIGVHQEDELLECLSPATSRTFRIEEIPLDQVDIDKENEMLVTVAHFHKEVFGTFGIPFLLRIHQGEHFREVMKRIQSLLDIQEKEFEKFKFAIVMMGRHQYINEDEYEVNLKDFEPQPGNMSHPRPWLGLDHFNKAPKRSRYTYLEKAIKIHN
Sequence of USP46 (P62068 whole entry): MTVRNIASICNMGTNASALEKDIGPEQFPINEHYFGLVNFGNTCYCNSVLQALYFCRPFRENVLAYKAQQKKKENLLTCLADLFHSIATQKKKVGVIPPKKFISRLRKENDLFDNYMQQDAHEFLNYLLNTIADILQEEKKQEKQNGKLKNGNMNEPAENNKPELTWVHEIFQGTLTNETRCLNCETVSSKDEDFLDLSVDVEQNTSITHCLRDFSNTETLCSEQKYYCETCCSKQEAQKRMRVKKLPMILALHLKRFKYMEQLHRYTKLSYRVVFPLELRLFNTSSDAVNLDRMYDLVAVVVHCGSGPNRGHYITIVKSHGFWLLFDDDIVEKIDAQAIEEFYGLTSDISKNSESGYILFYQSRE
Sequence of UniProt O00487 (O00487 whole entry): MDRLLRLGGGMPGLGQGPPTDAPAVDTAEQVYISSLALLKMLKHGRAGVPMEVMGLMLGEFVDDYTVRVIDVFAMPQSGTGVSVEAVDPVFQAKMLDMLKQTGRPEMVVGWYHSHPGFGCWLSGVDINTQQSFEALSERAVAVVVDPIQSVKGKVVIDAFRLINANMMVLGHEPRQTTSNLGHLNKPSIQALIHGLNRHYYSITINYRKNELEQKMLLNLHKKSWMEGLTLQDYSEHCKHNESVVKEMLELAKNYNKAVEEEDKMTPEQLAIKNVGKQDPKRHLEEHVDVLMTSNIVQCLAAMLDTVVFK

O=C(CCl)N1CCOC2(CCC2)C1
inactive: [1] 0.183 | [2] 0.171 | [3] -0.386 | [4] -0.474 | [5] 0.109 | [6] -0.395 | [7] 0.0903 | [8] -0.347 | [9] 0.105 | [10] -0.0639
